Source: PubChem BioAssay
In the library only some 10% were active in any assay of this set; here they are far more common.
KB-3-1 cytotox = KB-3-1 parental cell cytotoxicity; Potency, µM (titrated, usually from 46.1 µM), most hits filed as cytotoxic; AID 1347075; 1.4% of 400,000 active; KB-3-1 viability, CellTiter-Glo ATP luminescence, 72 h; also: nearly all actives have a fitted effect of over 60% in size
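Multi-concentration cytotoxicity screen in KB-3-1 cells grown in DMEM lacking phenol red with 10% FBS. After 72 h at 37 °C with compound, ATP-dependent luminescence was recorded.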
KB-V1 MDR tox = KB-V1 MDR subline cytotoxicity. KB-V1 MDR cells viability, CellTiter-Glo, 72 h. 3.4% of 400,000 active. Potency, µM (top dose mostly 46.1 µM), most hits filed as cytotoxic; also: nearly all actives have a fitted effect of over 60% in size
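Compound-treated KB-V1 multidrug-resistant cells, 72 h, 37 degrees C; viability by CellTiter-Glo. Fitted qHTS curves give the values.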
SW480 rereplic = induces DNA re-replication in SW480 colon adenocarcinoma cells; SW480 DNA re-replication, Hoechst DNA content imaging, 48 h; Potency, µM (highest dose often 46.1 µM), most hits filed as activators; 1.8% of 340,000 active; also: nearly all actives have a fitted effect of over 55% in size
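SW480 cells exposed to compounds for 48 hr at 37 C, 5% CO2, then Hoechst-stained 40 min. Nuclear DNA content imaged by fluorescence scanning (405 nm excitation, 500-530 nm emission); re-replication scored as increased high-intensity nuclei.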
RORgamma inh = blocks mouse ROR gamma transcriptional activity; P51450; Drosophila S2 Gal4-RORgamma UAS-luciferase reporter, 20 h; Potency, µM (series often up to 53.6 µM), actives largely listed as inhibitors; 5.4% of 310,000 active; also: nearly all actives have a fitted effect of over 60% in size
Target sequence (P51450 whole entry, looked up, the tested form may be a part): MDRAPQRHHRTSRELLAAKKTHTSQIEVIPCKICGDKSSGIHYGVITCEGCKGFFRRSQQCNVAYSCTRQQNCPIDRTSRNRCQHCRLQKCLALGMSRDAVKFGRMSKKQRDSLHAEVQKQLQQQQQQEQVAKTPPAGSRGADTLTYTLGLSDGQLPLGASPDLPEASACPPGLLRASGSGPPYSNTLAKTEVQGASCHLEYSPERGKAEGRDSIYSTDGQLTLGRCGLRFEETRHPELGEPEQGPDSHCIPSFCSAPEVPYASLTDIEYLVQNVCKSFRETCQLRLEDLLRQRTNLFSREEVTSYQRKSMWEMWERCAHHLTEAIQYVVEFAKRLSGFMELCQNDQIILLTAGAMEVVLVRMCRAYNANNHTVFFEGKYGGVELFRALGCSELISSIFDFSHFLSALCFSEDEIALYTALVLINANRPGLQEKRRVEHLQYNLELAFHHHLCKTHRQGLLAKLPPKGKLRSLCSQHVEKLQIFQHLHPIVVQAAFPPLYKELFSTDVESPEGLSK
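Schneider cells (Drosophila), stable Gal4 DBD–ROR gamma + UAS-luc; 1 hr cmpd preincubation; Cu2+ induction 700 uM final; 20 hr ambient; luminescence.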
Gal4-VP16 FLuc = counter-screen for ROR gamma inhibitors: Gal4-VP16 reporter; Drosophila S2 Gal4-VP16 UAS-luciferase, luminescence, 20 h; Potency, µM (titrated, usually from 53.6 µM), hits mostly inhibitors; 3.5% of 310,000 active; AID 2546;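 also: Gal4-VP16 expression switched on by copper sulfate through the metallothionein promoter; nearly all actives have a fitted effect of over 50% in size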
MCF10A rerep = induces DNA re-replication in MCF 10a normal breast cells. Potency, µM (titrated, usually from 46.1 µM), hits mostly activators. AID 624296. MCF 10A DNA re-replication, Hoechst nuclear intensity, 48 h. 2.9% of 350,000 active; also: nearly all actives have a fitted effect of over 50% in size
Of the large screens only hits and unclear results are named; the others gave an inactive call. Calls follow the shape of the dose curve; as a rule, active = well fitted curve in the direction sought with a large enough effect; inconclusive = small, poorly fitted or top-dose-only effect, or another doubt; inactive = no such curve, though single readings can be large; an effect the other way counts as inactive or inconclusive.

O=C1S/C(=C\c2ccc(N3CCOCC3)o2)C(=O)N1Cc1ccc(F)cc1	RORgamma inh inconclusive, Gal4-VP16 FLuc 7.08µM, MCF10A rerep inconclusive
Cc1ccc(-n2c(COc3cccc(C)c3)n[nH]c2=S)cc1	RORgamma inh inconclusive, Gal4-VP16 FLuc inconclusive
CC(Sc1nc2ccccc2c(=O)n1CC1CCCO1)C(=O)NC(C)c1ccccc1 (stereo not given)	none (no result: RORgamma inh, Gal4-VP16 FLuc)
N#Cc1c(NC(=S)NC(=O)c2ccccc2)sc2c1CCCC2	RORgamma inh 6.3µM, Gal4-VP16 FLuc 10µM, MCF10A rerep inconclusive (no result: SW480 rereplic)
COc1ccc(C2=NOC(C(=O)NCc3ccccn3)C2)cc1 (stereo not given)	KB-V1 MDR tox inconclusive
CN(C)c1ccc(-c2nccc(NCc3ccccc3)n2)cc1	none (no result: KB-3-1 cytotox, KB-V1 MDR tox, SW480 rereplic, MCF10A rerep)
CCc1cccc(CC)c1NC(=O)c1cccc(NC(=O)c2ccccc2)c1	KB-V1 MDR tox inconclusive
CCc1ccc(/C=N/n2c(COc3ccccc3)n[nH]c2=S)cc1	RORgamma inh 0.891µM, Gal4-VP16 FLuc inconclusive
COCCCNC(=O)C(=O)N/N=C/c1cc2c(cc1Br)OCO2	none
CCOC(=O)c1nnn(-c2nonc2-n2cccc2)c1CN1CCC(C)CC1	SW480 rereplic inconclusive, Gal4-VP16 FLuc inconclusive, MCF10A rerep 26µM
Cc1ccc(/C(=N\O)c2oc3c(C)c4oc(=O)cc(C)c4cc3c2C)cc1	KB-3-1 cytotox inconclusive, KB-V1 MDR tox inconclusive, MCF10A rerep inconclusive
CCC(Cc1c(I)cc(I)c(O)c1I)C(=O)O (stereo not given)	none (no result: KB-3-1 cytotox, KB-V1 MDR tox)
Cc1ccc2nc(NC(=O)C3CCN(S(=O)(=O)c4cccs4)CC3)sc2c1	KB-3-1 cytotox inconclusive, KB-V1 MDR tox 4.61µM, RORgamma inh inconclusive
COc1ccc(C(=O)NCc2c(C)nn(Cc3ccccc3)c2C)cc1S(=O)(=O)N1CCOCC1	KB-3-1 cytotox 6.5µM, SW480 rereplic inconclusive, MCF10A rerep 15µM (no result: RORgamma inh, Gal4-VP16 FLuc)
COC(=O)c1ccc(CC(=O)c2ccc(O)cc2O)o1	KB-V1 MDR tox inconclusive
COc1ccc(Oc2ncc3nc(-c4cccs4)c(=O)n(C)c3n2)cc1	none (no result: KB-3-1 cytotox, KB-V1 MDR tox, SW480 rereplic, MCF10A rerep)
CC(NC(=O)c1ccccc1F)c1nnc(SCC(=O)Nc2nnc(C3CC3)s2)n1C (stereo not given)	none (no result: RORgamma inh, Gal4-VP16 FLuc)
Cc1cc(F)ccc1NC(=O)Cn1c(=O)ccc2cc(S(=O)(=O)N3CCC(C)CC3)ccc21	none (no result: SW480 rereplic, RORgamma inh, Gal4-VP16 FLuc, MCF10A rerep)
COC(=O)Cc1ccc(NC(=O)C(c2ccccc2)c2ccccc2)cc1	KB-V1 MDR tox 8.2µM
Cc1cccc(C)c1NC(=O)Cn1c(=O)c2cccn2c2ccccc21	none
COc1ccc(N2CCN(C(=O)c3cnn(-c4ccc(OC)cc4)c3C3CCN(C(=O)OC(C)(C)C)CC3)CC2)cc1	KB-V1 MDR tox inconclusive (no result: SW480 rereplic, RORgamma inh, Gal4-VP16 FLuc, MCF10A rerep)
Clc1ccc(-c2nnc(-c3ccco3)nc2N2CCCCC2)cc1	KB-V1 MDR tox 18µM, MCF10A rerep inconclusive
CCOC(=O)c1sc2nc3c(SCCC#N)cc(C(=O)c4cc(F)ccc4O)cn3c(=O)c2c1C	none
CN(CC(=O)Nc1ccccc1Cl)CC(=O)Nc1sc2c(c1C(N)=O)CCC2	SW480 rereplic inconclusive, MCF10A rerep 3.3µM (no result: RORgamma inh, Gal4-VP16 FLuc)
COc1ccccc1-c1cc(C(=O)N/N=C/c2ccc(C)o2)c2ccccc2n1	SW480 rereplic inconclusive (no result: RORgamma inh, Gal4-VP16 FLuc)
CC(=O)c1ccc(NC(=S)NC(=O)/C=C/c2ccccc2)cc1	none
Cc1cccc(C(=O)NC(=S)N2CCN(C(=S)NC(=O)c3cccc(C)c3)CC2)c1	KB-V1 MDR tox inconclusive, RORgamma inh 0.79µM, Gal4-VP16 FLuc 0.79µM
COc1ccc(-c2cc(C(=O)N(C)CC(=O)Nc3ccccc3Br)c3ccccc3n2)cc1OC	KB-V1 MDR tox 9.2µM (no result: RORgamma inh, Gal4-VP16 FLuc)
CCc1ccc(C2=CC(c3cc(Br)ccc3F)n3ncnc3N2)cc1 (stereo not given)	KB-3-1 cytotox 8.2µM, KB-V1 MDR tox 9.2µM, SW480 rereplic inconclusive, RORgamma inh inconclusive, Gal4-VP16 FLuc 14µM
Cc1cccn2c(=O)c3cc(C(=O)NCc4cccnc4)c(=N)n(CC4CCCO4)c3nc12 (stereo not given)	SW480 rereplic inconclusive, MCF10A rerep 2.3µM
